The campaign covered roughly 220,000 compounds. About 830 (0.38%) were called active.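 The calls were made as follows: active = compound inhibiting the enzyme by more than half at any dose during confirmatory dose-response retesting; inconclusive = strong single-dose inhibitors picked by rank but not retested; inactive = the rest.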 The list is a sample of the results. Potency and affinity values are given separately.
Target: Leucine aminopeptidase (Plasmodium falciparum (isolate 3D7)) (UniProt Q8IL11)
Assay: P. falciparum M17LAP inhibitors, primary screen, biochemical, fluorogenic H-Leu-NHMec substrate, 1536-well (AID 1619);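 also: plate controls were full reaction with DMSO carrier for no effect and no enzyme background for full effect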
Conditions: recombinant M17LAP, H-Leu-NHMec fluorogenic kinetic assay; at 30 µM; stronger effect = higher value

Sequence of Leucine aminopeptidase (Plasmodium falciparum (isolate 3D7)) (Q8IL11 whole entry, looked up): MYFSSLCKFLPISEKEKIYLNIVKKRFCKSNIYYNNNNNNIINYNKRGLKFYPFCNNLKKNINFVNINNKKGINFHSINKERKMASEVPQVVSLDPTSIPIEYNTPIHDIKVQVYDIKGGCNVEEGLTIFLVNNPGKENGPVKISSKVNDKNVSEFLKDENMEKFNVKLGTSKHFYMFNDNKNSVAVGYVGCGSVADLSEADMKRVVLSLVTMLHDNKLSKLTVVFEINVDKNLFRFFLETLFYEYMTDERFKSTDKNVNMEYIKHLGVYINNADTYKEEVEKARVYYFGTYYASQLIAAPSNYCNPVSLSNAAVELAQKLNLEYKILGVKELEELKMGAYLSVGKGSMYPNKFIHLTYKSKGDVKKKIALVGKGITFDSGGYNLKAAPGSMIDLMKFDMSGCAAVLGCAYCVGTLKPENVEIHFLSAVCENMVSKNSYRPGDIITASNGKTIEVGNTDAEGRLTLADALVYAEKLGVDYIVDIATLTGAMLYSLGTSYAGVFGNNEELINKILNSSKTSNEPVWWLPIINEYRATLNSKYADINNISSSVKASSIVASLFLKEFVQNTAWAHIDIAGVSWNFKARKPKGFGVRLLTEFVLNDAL

inhibition, inactive:
C=CCNC(=O)CN1CCC(NC(=O)c2ccco2)CC1 4.27%
Cc1ccc(/C=N/NC(=O)Cn2cncn2)cc1 2.86%
CC(=O)N1CCN(c2ccc(NC(=O)c3ccc4c(c3)OCO4)cc2)CC1 -9.38%
COc1ccc(C2Nc3ccccc3C(=O)N2c2ccccc2)cc1CN1CCOCC1 (stereo unspecified) -163%
CC(/C=C/c1ccc2c(c1)OCO2)=N/NC(=O)c1cccnc1 17.2%
Cc1ccc(NNC(=O)c2ccc(Cl)cc2)nn1 17.4%
COc1cc(/C=N/Nc2ccc(C(=O)O)cc2)ccc1O 22.3%
COc1ccc(/C=N/Nc2ccc(C(=O)O)cc2)cc1OC 25.7%
CCOc1ccc(OCC)c(NC(=O)C2CCCN(S(=O)(=O)c3c(C)noc3C)C2)c1 (stereo unspecified) 3.89%
COc1ccc(OC)c(N/C=C2/CCCCC2=O)c1 5.47%
NC(=O)COc1ncn(-c2ccccc2)n1 1.05%
CC(=O)COc1ncn(-c2ccccc2)n1 42.4%
CCCCC(=O)Nc1nnc(-c2ccc(OC)cc2)s1 4.4%
O=C(CN1C(=O)NC2(CCCC2)C1=O)OCc1cc(=O)n2cc(Br)ccc2n1 -0.9%
O=C1CCCCN1CCc1c[nH]c2ccccc12 15.4%
COc1ccc(N2CCN(c3n[nH]c(N)n3)CC2)cc1 0.79%
COc1ccc(-n2nc3c(N)n[nH]c3cc2=O)cc1 -0.44%
O=C(CC12CC3CC(CC(C3)C1)C2)NC(=S)NCc1ccccc1 -4.21%
Cc1cccnc1CN1CCN(C(=O)c2cc(COc3ccc4ncccc4c3)on2)CC1 0.97%
Cc1ccccc1NC(=O)c1cnc2ccccn2c1=O 2.31%
Cn1ncc(N)c1C(=O)Nc1cccc(C(F)(F)F)c1 1.2%
O=C(Nc1cccc(C(F)(F)F)c1)c1cccnc1 -1.75%
CSc1nc2nc3c(cc2c(=O)n1-c1ccc(C)cc1)COC(C)(C)C3 3.67%
CCc1ccc(CN(C)C(=O)CCc2nnc(Cc3cccc(C)c3)o2)nc1 -6.64%
Cc1cccc(C)c1NC(=O)CSCC(=O)O 4.91%
Cc1cccc(C)c1NC(=O)CSCCO 0.75%
CCOC(=O)CSc1nc(-c2ccccc2)nc2ccc(C)cc12 2.78%
CC1CN(c2nc(-c3ccccc3)nc3ccccc23)CC(C)O1 (stereo unspecified) 4.44%
Cc1ccc(/C=c2\sc3nc(-c4ccco4)nn3c2=O)o1 42.2%
CCN(CC)c1ccc(/C=c2\sc3nnc(-c4ccccc4Cl)n3c2=O)cc1 1.48%
Cc1ccc(/C=c2\sc3nc(-c4cccs4)nn3c2=O)o1 79.6%
CCN(CC)c1ccc(/C=c2/sc3nnc(-c4ccccc4C)n3c2=O)cc1 9.78%
CCc1ccc(NC(=O)C(C)Nc2ccc(S(=O)(=O)NC(C)=O)cc2)cc1 (stereo unspecified) 3.98%
O=[N+]([O-])c1cccc(-c2nnn(C34CC5CC(CC(C5)C3)C4)n2)c1 -10.4%
COc1ccc(N(CC(=O)Nc2ccc3c(c2)OCO3)S(=O)(=O)c2ccc(C)cc2)cc1OC -12.9%
COc1ccc2c(c1OC)C(=O)OC2CC(=O)c1ccc(O)cc1 (stereo unspecified) 14.4%
COc1ccc(C(=O)CC2OC(=O)c3c2ccc(OC)c3OC)cc1 (stereo unspecified) 9.31%
O=C(O)Cn1cc(/C=C2\SC(=O)N(c3ccccc3)C2=O)c2ccccc21 15%
CC(C)n1cc(/C=C2\NC(=O)N(c3cccc(Cl)c3)C2=O)c2ccccc21 -7.4%
CCOc1ccc(Nc2cc(=O)oc3ccccc23)cc1 4.7%
Cc1cccc(N2CCN(S(=O)(=O)c3ccc4c(c3)CCN4C(=O)CCC(=O)O)CC2C)c1 (stereo unspecified) -2.93%
CCN(CC)C(=O)CSc1nnnn1-c1ccc(F)c(Cl)c1 -1.03%
CNC(=S)Nc1ccc(C)cc1 3.68%
Cc1ccc(NC(N)=S)cc1 18.7%
O=C(CN1C(=O)C2C3C=CC(C3)C2C1=O)Nc1ccc2nccnc2c1 (stereo unspecified) 1.82%
Cc1cc(C=C2C(=O)c3ccccc3C2=O)c(C)n1-c1ccccc1 -3.81%
Cc1cc(C=C2C(=O)c3ccccc3C2=O)c(C)n1-c1ccc(C(=O)O)cc1 18.3%
Cn1c(=O)cc(OCCCC(=O)NCCC2=CCCCC2)c2ccccc21 -10.7%
C=CCn1cccc(C(=O)Nc2ccc(OC)cc2OC)c1=O 21.4%
COC(=O)COc1cccc2c(=O)n(CC(=O)N3CCCCC3)ccc12 12.9%
COc1cccc2c(=O)n(CC(=O)N3CCCCC3)ccc12 33.4%
COC(=O)COc1cccc2c(=O)n(CC(=O)N3CCC(C)CC3)ccc12 -7.98%
CCOC(=O)COc1cccc2c(=O)n(CC(=O)N3CCC(C)CC3)ccc12 3.95%
COc1ccccc1/C=C(\NC(=O)c1ccc(OC)c(OC)c1)C(=O)Nc1cccc([N+](=O)[O-])c1 -33.9%
Cc1ccc(-c2cc(C(=O)NCc3ccco3)no2)cc1 -5.12%
COc1cc(SC)ccc1C(=O)NCCN1CCOCC1 -0.03%
O=C(c1cccc(NS(=O)(=O)c2cccc(F)c2)c1)N1CCN(c2ccccc2)CC1 -9.4%
Cn1c(SCC(=O)Nc2ccc(N3CCOCC3)cc2)nnc1-c1ccccc1 -0.5%
COc1ccc(/C=N/N=C2\SC(CC(=O)O)C(=O)N2c2ccccc2)cc1 (stereo unspecified) 33.9%
COc1ccc(/C=N\N=C2/SC(CC(=O)O)C(=O)N2c2ccc(O)cc2)cc1 (stereo unspecified) 45.6%
Cc1ccc2cc(C)c3nnc(SCC(=O)N4CCCc5ccccc54)n3c2c1C 1.13%
Cc1cc(C(=O)CN2C(=O)NC3(CCCc4ccccc43)C2=O)c(C)n1Cc1ccccc1 (stereo unspecified) 7.63%
CCOc1ccccc1NC(=O)NC1(C(=O)N2CCN3CCCC3C2)CCCCC1 (stereo unspecified) 20.5%
CCn1c(SCC(=O)c2ccccc2)nnc1-c1cccnc1 14.5%
Cc1cc(SCC(=O)c2ccc(O)c(O)c2)n2nc(C)c(-c3ccccc3)c2n1 16.1%
CCn1c(SCC(=O)OC)nnc1-c1ccc(C)cc1 3.28%
CCn1c(SCC(=O)c2ccc(C)cc2)nnc1-c1ccncc1 3.05%
Cc1cc(SCC(=O)c2ccc(O)c(O)c2)nc2ccccc12 36.2%
CCn1c(SCC(=O)O)nnc1-c1ccccc1 -5.68%
Cn1cnnc1SCC(=O)c1ccc(O)c(O)c1 38.8%
O=C(CSc1nc2ccccc2n1CCc1ccccc1)c1ccc(O)c(O)c1 -0.72%
Cc1ccc2cc(CN(CC3CCCO3)S(=O)(=O)c3cccc4nsnc34)c(=O)[nH]c2c1 (stereo unspecified) -1.29%
O=C(COC(=O)c1ccc[nH]c1=O)NCC1CCCO1 (stereo unspecified) -1.42%
Cc1ccc(S(=O)(=O)N2CCN(CC(=O)NC3CCCc4ccccc43)CC2)c(C)c1 (stereo unspecified) 5.05%
CC(NC(=O)C(C)N1C(=O)C2C3CC(C(Br)C3Br)C2C1=O)c1ccccc1 (stereo unspecified) 10.6%
C=CCOC(=O)C1=C(C)Nc2ncnn2C1c1cc(Br)ccc1F (stereo unspecified) -2.3%
Cc1ccc(CSc2nnc(SCC(=O)N/N=C/C=C/c3ccccc3[N+](=O)[O-])s2)cc1 5.78%
S=c1[nH]nc(-c2ccccn2)n1/N=C/c1ccco1 0.92%
CCOc1ccc(C(=O)CN2CCN(S(=O)(=O)c3ccc(Br)cc3)CC2)cc1 41.1%
CCOc1ccc(C(=O)CN2CCN(S(=O)(=O)c3ccc(F)cc3)CC2)cc1 26.6%
CC(C)[C@H](NS(=O)(=O)c1ccc2c(c1)OCCO2)C(=O)OCC(=O)Nc1ccccc1Cl 9.34%
CC(=O)Nc1ccc(NS(=O)(=O)c2cc([N+](=O)[O-])ccc2C)cc1 1.99%
Cc1ccc(C)c(NC(=O)c2ccccc2NS(=O)(=O)c2cc([N+](=O)[O-])ccc2C)c1 31.8%
CCN(CC)CCN(C(=O)c1ccc2c(c1)CCCC2)c1nc2ccc(F)cc2s1 -4.78%
c1ccc(CCNc2nc(-c3ccncc3)nc3ccccc23)cc1 11.8%
COC(=O)c1c(-c2ccccc2)csc1NC(=O)c1ccco1 4.09%
CCc1ccc(-c2csc(NC(=O)C3CCCO3)c2C(=O)OC(C)C)cc1 (stereo unspecified) 57.8%
CCOC(=O)c1c(-c2ccc(OC)c(OC)c2)csc1NC(=O)C1CCCO1 (stereo unspecified) -3.98%
CCOC(=O)c1c(-c2ccccc2)csc1NC(=O)C1CCCO1 (stereo unspecified) 17.1%
Cc1ccsc1C(=O)NNC(=O)C1CC=CCC1C(=O)O (stereo unspecified) 28%
CC(C)OC(=O)c1c(-c2ccc(C(C)C)cc2)csc1NC(=O)C1CCCO1 (stereo unspecified) 16.2%
COC(=O)c1sccc1NC(=O)C1CC=CCC1C(=O)O (stereo unspecified) 36.4%
COC(=O)c1c(-c2cccc(C)c2)csc1NC(=O)C1CCCO1 (stereo unspecified) -0.44%
COc1ccc(NC(=O)C2=C(C)NC(=O)NC2c2cccs2)c(OC)c1 (stereo unspecified) 2.25%
COc1ccc(OCC(=O)OC2CCCN(C)C2)cc1 (stereo unspecified) 3.48%
Cc1c(-c2ccc(Cl)cc2)oc(=O)c2c(N)n(-c3ccccc3)nc12 -7.58%

From PubChem BioAssay AID1619 (SRMLSC, 2009)
